# Laboratory results as given in publication PMC11062922 (Nature Chemical Biology, 2023).
# Read-outs that look alike come from different tables or passages of the source.
# Assays:
# Design in all cases: species or system human, MV4-11 + K-562 + COLO205 + SK-N-BE2 + OVCAR-8
# [1] = tested on: T1, DJA1; details: read-out: apparent Kd, n = 1
# T1 construct: gene DNAJA1
# [2] = tested on: TGFBR1; details: read-out: apparent Kd; compound concentrations:100 nM and 1000 nM (sheet 'Samples'); n = 1
# [3] = tested on: MAP2K1; details: read-out: apparent Kd; compound concentrations:100 nM and 1000 nM (sheet 'Samples'); n = 1
# [4] = tested on: PIM2; details: read-out: apparent Kd; compound concentrations:100 nM and 1000 nM (sheet 'Samples'); n = 1
# [5] = tested on: STK26; details: read-out: apparent Kd; compound concentrations:100 nM and 1000 nM (sheet 'Samples'); n = 1
# [6] = tested on: DHCR24; details: read-out: apparent Kd, n = 1
# [7] = tested on: MCM5; details: read-out: apparent Kd; compound concentrations:100 nM and 1000 nM (sheet 'Samples'); n = 1
# [8] = tested on: EGFR; details: read-out: apparent Kd; compound concentrations: 100 nM and 1000 nM (sheet 'Samples'), CATDS: 1; n = 1
# [9] = tested on: NQO1; details: read-out: apparent Kd; compound concentrations: 100 nM and 1000 nM (sheet 'Samples'), CATDS: 0.149856517044136; n = 1
# [10] = tested on: PLK1; details: read-out: apparent Kd; compound concentrations: 100 nM and 1000 nM (sheet 'Samples'), CATDS: 0.13672731586716499; n = 1
# [11] = tested on: RIPK2; details: read-out: apparent Kd, compound concentrations: 100 nM and 1000 nM (sheet 'Samples'), n = 1
# [12] = tested on: RIPK3; details: read-out: apparent Kd; compound concentrations: 100 nM and 1000 nM (sheet 'Samples'), CATDS: 0.14106558052959201; n = 1
# [13] = tested on: TP53RK; details: read-out: apparent Kd; compound concentrations: 100 nM and 1000 nM (sheet 'Samples'), CATDS: 0.13630649736476699; n = 1
# [14] = tested on: PDXK; details: read-out: apparent Kd, compound concentrations: 100 nM and 1000 nM (sheet 'Samples'), n = 1
# [15] = tested on: DDR2; details: read-out: apparent Kd; compound concentrations: 100 nM and 1000 nM (sheet 'Samples'), CATDS: 0.27583033516959499; n = 1
# [16] = tested on: PIP4K2C; details: read-out: apparent Kd, compound concentrations: 100 nM and 1000 nM (sheet 'Samples'), n = 1
# [17] = tested on: PIK3C3; details: read-out: apparent Kd; compound concentrations: 100 nM and 1000 nM (sheet 'Samples'), CATDS: 0.180657848529719; n = 1
# [18] = tested on: PIK3CA; details: read-out: apparent Kd; compound concentrations: 100 nM and 1000 nM (sheet 'Samples'), CATDS: 0.62004014167069399; n = 1
# [19] = tested on: STK16; details: read-out: apparent Kd; compound concentrations: 100 nM and 1000 nM (sheet 'Samples'), CATDS: 0.16232458546683101; n = 1
# [20] = tested on: STK4; details: read-out: apparent Kd; compound concentrations: 100 nM and 1000 nM (sheet 'Samples'), CATDS: 0.1689879657386; n = 1
# [21] = tested on: PIK3CD; details: read-out: apparent Kd; compound concentrations: 100 nM and 1000 nM (sheet 'Samples'), CATDS: 0.41369424364853202; n = 1
# [22] = tested on: TTN; details: read-out: apparent Kd; compound concentrations: 100 nM and 1000 nM (sheet 'Samples'), CATDS: 0.51725800618074103; n = 1
# [23] = tested on: GSK3A; details: read-out: apparent Kd; compound concentrations: 100 nM and 1000 nM (sheet 'Samples'), CATDS: 0.18190367371529301; n = 1
# [24] = tested on: GSK3B; details: read-out: apparent Kd; compound concentrations: 100 nM and 1000 nM (sheet 'Samples'), CATDS: 0.17248189014097001; n = 1
# [25] = tested on: ILK; details: read-out: apparent Kd; compound concentrations: 100 nM and 1000 nM (sheet 'Samples'), CATDS: 0.13612875725697299; n = 1
# [26] = tested on: NQO2; details: read-out: apparent Kd; compound concentrations: 100 nM and 1000 nM (sheet 'Samples'), CATDS: 0.173411525016403; n = 1
# [27] = tested on: DDR1; details: read-out: apparent Kd; compound concentrations: 100 nM and 1000 nM (sheet 'Samples'), CATDS: 6.1893327663863601E-2; n = 1
# [28] = tested on: MAPK10; details: read-out: apparent Kd; compound concentrations: 100 nM and 1000 nM (sheet 'Samples'), CATDS: 0.12322586321359499; n = 1
# [29] = tested on: MAPK11; details: read-out: apparent Kd; compound concentrations: 100 nM and 1000 nM (sheet 'Samples'), CATDS: 9.0776517139408097E-2; n = 1
# [30] = tested on: MAPK14; details: read-out: apparent Kd; compound concentrations: 100 nM and 1000 nM (sheet 'Samples'), CATDS: 0.53727809259194403; n = 1
# [31] = tested on: MAPK8; details: read-out: apparent Kd; compound concentrations: 100 nM and 1000 nM (sheet 'Samples'), CATDS: 8.8413103607242097E-2; n = 1
# [32] = tested on: MAPK9; details: read-out: apparent Kd; compound concentrations: 100 nM and 1000 nM (sheet 'Samples'), CATDS: 0.12213676583314199; n = 1
# [33] = tested on: MAPKAPK2; details: read-out: apparent Kd; compound concentrations: 100 nM and 1000 nM (sheet 'Samples'), CATDS: 0.38284273517915801; n = 1
# [34] = tested on: NLK; details: read-out: apparent Kd; compound concentrations: 100 nM and 1000 nM (sheet 'Samples'), CATDS: 7.8409581021953403E-2; n = 1
# [35] = tested on: DYNC1LI1; details: read-out: apparent Kd; compound concentrations:100 nM and 1000 nM (sheet 'Samples'); n = 1
# [36] = tested on: GALK1; details: read-out: apparent Kd; compound concentrations:100 nM and 1000 nM (sheet 'Samples'); n = 1
# [37] = tested on: MAP3K1; details: read-out: apparent Kd; compound concentrations:100 nM and 1000 nM (sheet 'Samples'); n = 1
# [38] = tested on: MAP4K5; details: read-out: apparent Kd; compound concentrations:100 nM and 1000 nM (sheet 'Samples'); n = 1
# [39] = tested on: NUAK2; details: read-out: apparent Kd; compound concentrations:100 nM and 1000 nM (sheet 'Samples'); n = 1
# [40] = tested on: SLK; details: read-out: apparent Kd; compound concentrations:100 nM and 1000 nM (sheet 'Samples'); n = 1
# [41] = tested on: STK10; details: read-out: apparent Kd; compound concentrations:100 nM and 1000 nM (sheet 'Samples'); n = 1
# [42] = compound concentrations:100 nM and 1000 nM (sheet 'Samples')
smiles,measurement,setting,value
Clc1ccc(-c2cc(-c3c[nH]nc3-c3ccccn3)ccn2)cc1 [GW681251X],potency estimated from few doses,[1]; [42],843 nM
same,potency estimated from few doses,[2],856 nM
O=C1NC(=O)C(c2ccccc2)=C1Nc1cccc(O)c1 [SB-390534],potency estimated from few doses,[1]; [42],1350 nM
same,potency estimated from few doses,[3],1510 nM
same,potency estimated from few doses,[4],2120 nM
same,potency estimated from few doses,[5],1580 nM
COc1cccc(NC(=O)NC2CCN(c3ccnc(Nc4ccc(F)cc4)n3)C2)c1 (stereo not shown) [GSK1379721A],potency estimated from few doses,"[1]; compound concentrations: 100 nM and 1000 nM (sheet 'Samples'), CATDS: 1",1340 nM
O=C1NC(=O)C(N2CCc3ccccc32)=C1c1cccc(Cl)c1 [SB-408010],potency estimated from few doses,[6]; [42],1900 nM
same,potency estimated from few doses,[7],1580 nM
COc1cc2ncnc(Nc3ccc(OCc4ccccc4Br)c(Cl)c3)c2cc1OC.Cl [GI261590A],potency estimated from few doses,[8],2230 nM
CC(C)(C)S(=O)(=O)c1ccc2nccc(Nc3n[nH]c4ccc(F)cc34)c2c1 [GSK583],potency estimated from few doses,"[6]; compound concentrations: 100 nM and 1000 nM (sheet 'Samples'), CATDS: 0.15237648069571999",1410 nM
same,potency estimated from few doses,[9],1480 nM
same,potency estimated from few doses,[10],1910 nM
same,potency estimated from few doses,[11]; CATDS: 0.97549436112996002,4.2 nM
same,potency estimated from few doses,[12],1750 nM
same,potency estimated from few doses,[13],1930 nM
CCCc1ccc(S(=O)(=O)NC2CCN(c3ccnc(Nc4ccc(F)cc4)n3)C2)cc1 (stereo not shown) [GSK1379715A],potency estimated from few doses,"[1]; compound concentrations: 100 nM and 1000 nM (sheet 'Samples'), CATDS: 0.51176616573637201",1220 nM
same,potency estimated from few doses,[14]; CATDS: 0.488762713371233,1340 nM
CNC(=O)c1cncc(/C=C/c2c(C)cccc2C)c1 [GW445012X],potency estimated from few doses,[15],2060 nM
same,potency estimated from few doses,[16]; CATDS: 0.290600345689909,1800 nM
same,potency estimated from few doses,[11]; CATDS: 0.517215300479827,587 nM
COc1ccc(NC(=O)c2ccoc2)cc1-c1ccc(C(=O)NCC2CC2)cc1 [GW810437X],potency estimated from few doses,"[1]; compound concentrations: 100 nM and 1000 nM (sheet 'Samples'), CATDS: 0.17319621372560801",1720 nM
same,potency estimated from few doses,[17],1530 nM
same,potency estimated from few doses,[18],147 nM
same,potency estimated from few doses,[19],2060 nM
same,potency estimated from few doses,[20],1830 nM
Fc1cccc(COc2ccc(Nc3ncnc4sc(-c5ccco5)cc34)cc2Cl)c1 [GSK969786A],potency estimated from few doses,[8],815 nM
Nc1nccc2scc(-c3ccc4c(c3)CCN4C(=O)Cc3cc(F)ccc3F)c12 [GSK2587663A],potency estimated from few doses,"[1]; compound concentrations: 100 nM and 1000 nM (sheet 'Samples'), CATDS: 0.21507760056604699",1090 nM
same,potency estimated from few doses,[21],127 nM
same,potency estimated from few doses,[22],83.2 nM
Cn1cc(C2=C(c3cn(C)c4ncccc34)C(=O)NC2=O)c2ccccc21 [RO0271528-000],potency estimated from few doses,"[1]; compound concentrations: 100 nM and 1000 nM (sheet 'Samples'), CATDS: 0.169109962216623",1330 nM
same,potency estimated from few doses,[23],1150 nM
same,potency estimated from few doses,[24],1280 nM
same,potency estimated from few doses,[25],2170 nM
same,potency estimated from few doses,[26],1260 nM
same,potency estimated from few doses,[14]; CATDS: 0.17608898897019801,1230 nM
CS(=O)(=O)N1CCC(n2c(=O)c(Oc3ccc(F)cc3F)cc3cnc(NC4CCOCC4)nc32)CC1 [RO5045977-000],potency estimated from few doses,[27],1480 nM
same,potency estimated from few doses,[28],47.7 nM
same,potency estimated from few doses,[29],131 nM
same,potency estimated from few doses,[30],1.11 nM
same,potency estimated from few doses,[31],145 nM
same,potency estimated from few doses,[32],48.9 nM
same,potency estimated from few doses,[33],2.09 nM
same,potency estimated from few doses,[34],247 nM
same,potency estimated from few doses,[16]; CATDS: 0.11127151307282,65.2 nM
C[C@@H](Oc1cc(-n2cnc3cc(-c4ccncc4)ccc32)sc1C(N)=O)c1ccccc1Cl [GSK479719A],potency estimated from few doses,[35],1560 nM
same,potency estimated from few doses,[36],986 nM
same,potency estimated from few doses,[37],91.2 nM
same,potency estimated from few doses,[38],2270 nM
same,potency estimated from few doses,[39],1160 nM
same,potency estimated from few doses,[40],510 nM
same,potency estimated from few doses,[41],142 nM
